Screening data: PubChem, National Center for Advancing Translational Sciences (NCATS)
Lassa entry inh = qHTS for Inhibitors of binding or entry into cells for Lassa Virus | Lassa virus pseudotype entry inhibition, cell reporter | Potency, µM (doses to about 37.9 µM), actives largely listed as inhibitors | hit rate 1.2% among 300,000; calls by dose curve; tested in HEK293 cells; note: nearly all actives have a fitted effect of over 50% in size
HCV inh = qHTS Assay for Inhibitors of Hepatitis C Virus (HCV); hit rate 3.4% among 340,000; Huh7.5.1 HCVcc-Cre infection, luciferase reporter, 44 h; Potency, µM (titrated, usually from 41.8 µM), hits mostly inhibitors; active = well fitted inhibition curve with a large enough effect; inconclusive = small, poorly fitted or top-dose-only effect, or another doubt; inactive = no such curve, though single readings can be large or run the other way
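Infectious HCV cell culture screen: compound-treated cells (1,000/well, pre-plated 4 h) are infected with HCVcc-Cre at roughly 0.5 moi and grown 44 h. Infection is quantified by luciferase signal after 15 min substrate incubation at room temperature.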
VACV Venus inh = qHTS for Stage-Specific Inhibitors of Vaccinia Orthopoxvirus: Venus Reporter Primary qHTS; hit rate 0.46% among 330,000; Vaccinia virus Venus reporter expression, fluorescence; Potency, µM (titrated, usually from 36.5 µM), actives largely listed as inhibitors; AID 720580, 2013; calls by dose curve; tested in A549 cells; note: nearly all actives have a fitted effect of over 30% in size
HCMV inh = qHTS Assay for inhibitors of the human cytomegalovirus (HCMV); HFF cells, HCMV-luciferase reporter, 72 h; stronger effect = lower value; activity change, negative = inhibition, % at 57.5 µM; hit rate 4.5% among 410,000; in the data active = activity change below about -60%; inconclusive = no clear call, values can overlap the other calls; inactive = above about -39%
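Two-dose cell screen: HFF monolayers treated with compounds and infected with luciferase-expressing HCMV at 1 PFU/cell, 72 h at 37C, then lysed for luciferase measurement.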
VACV mCherry inh = qHTS for Stage-Specific Inhibitors of Vaccinia Orthopoxvirus: mCherry Reporter Primary qHTS. Vaccinia virus mCherry reporter infection, fluorescence. Potency, µM (titrated, usually from 36.5 µM), usual class: inhibitors. hit rate 0.63% among 310,000; calls by dose curve; tested in A549 cells; note: nearly all actives have a fitted effect of over 35% in size
Marburg entry inh = qHTS for inhibitors of binding or entry into cells for Marburg Virus; Marburg virus pseudotyped entry inhibition, cell reporter; Potency, µM (titrated, usually from 37.8 µM), usual class: inhibitors; hit rate 1.8% among 300,000; calls by dose curve; tested in HEK293 cells
Numbers stand for hits; 0 = inactive; ? = inconclusive; - = no result shown; [ ] = dose if it differs, or a comment. The list is not random: actives were taken first. Their share in the collection is about 7.8%.

SMILES	Lassa entry inh	HCV inh	VACV Venus inh	HCMV inh	VACV mCherry inh	Marburg entry inh
C[C@H]1CC2C3CCC4=CC(=O)C=C[C@]4(C)[C@@]3(Cl)[C@@H](O)C[C@]2(C)[C@@]1(O)C(=O)CO (stereo not given in full)	0	-	-	-	-	0
CCOc1cccc2cc(C(=O)N3CCc4ccccc43)c(=O)oc12	0	0	-	0	-	0
COc1ccc(S(=O)(=O)Nc2ccc3c(c2)N(C(C)=O)CCC3)cc1	?	?	0	-62	0	0
COc1ccc(N2CCN(C(=O)Cc3coc4ccc(C)cc34)CC2)cc1	0	-	0	-114	0	0
CCC(C)CCN1C(Nc2ccccc2)=NC[C@@H]1CC(C)C (stereo not given in full)	-	0	0	0	0	-
CCNC(=O)CC1C(=O)N(C)C(=S)N1NC(=O)c1ccc(Cl)cc1 (stereo not given)	0	0	0	0	0	0
Cc1cccc(C)c1N1C(=O)c2cccc([N+](=O)[O-])c2C1=O	0	0	0	-62.7	0	0
COc1cccc(C(C)(O)c2nc(-c3ccc4ccccc4c3)cs2)c1 (stereo not given)	-	-	0	0	0	-
C=CCOC(=O)C1=C(C)NC(SCC)=C(C#N)C1c1ccc(Cl)cc1 (stereo not given)	0	10µM	0	0	0	?
C[C@H]1CN([C@@H](C)CO)C(=O)CCCn2cc(nn2)CO[C@@H]1CN(C)C(=O)c1ccc2ccn(C)c2c1	-	-	-	0	-	-
O=C(NCCCN1CCOCC1)c1ccc(Sc2cccc(Cl)c2)c([N+](=O)[O-])c1	?	11.2µM	0	?	?	0
CCCc1nc2ccc(NC(=O)CC(C)(C)C)cn2n1	-	-	-	0	-	-
COc1ccc(C)cc1NC(=O)COC(=O)C1COc2ccccc2O1 (stereo not given)	-	0	-	-91.6	-	-
O=C(NCC(c1cccnc1)N1CCN(c2ccccc2F)CC1)Oc1ccccc1 (stereo not given)	0	0	0	0	-	0
CCc1nn(C(C)C(=O)NC2CCCCCC2)c(=O)c2cc3occc3n12 (stereo not given)	0	10µM	0	?	0	0
Cc1cccc(C)c1NC(=O)C(c1ccccc1OC(F)(F)F)N1CCN(C)CC1 (stereo not given)	-	-	?	-62	0	-
CC(C)CCNC(=O)c1cc(C(=O)c2cc(Br)ccc2O)cn(CCC(C)C)c1=O	0	?	0	-72.7	0	0
Clc1ccc(CN2CCCCCCC2)cc1Cl	0	0	0	0	0	0
O=C(c1ccc(S(=O)(=O)N2CCCCC2)cc1)N1CCN(Cc2ccc3c(c2)OCO3)CC1	0	?	0	0	0	?
Cc1cccc(NC(=O)CS(=O)(=O)c2cccc3nsnc23)c1	?	-	0	0	0	-
O=C(CCc1ccccc1)N1CCc2c([nH]c3ccccc23)C1c1ccc(F)cc1 (stereo not given)	?	-	0	-90	0	-
CC(C)Cn1c(N)c(C(=O)COC(=O)c2ccccc2C(=O)c2ccccc2)c(=O)n(C)c1=O	-	10µM	-	0	-	-
CCCCCOC(=O)[C@H](C)c1c(C)[nH]c(=S)[nH]c1=O	-	-	-	-	-	0
N#C/C(=C\c1ccc(O)c([N+](=O)[O-])c1)c1nc2ccccc2s1	?	0	0	?	0	0
Cc1cccc(NC(=O)CSc2ccc(-c3ccccn3)nn2)c1	0	-	0	-105	?	-
SMILES	Lassa entry inh	HCV inh	VACV Venus inh	HCMV inh	VACV mCherry inh	Marburg entry inh
COc1ccc(C2C=C(C34CC5CC(CC(C5)C3)C4)NC(=S)N2)cc1 (stereo not given)	?	0	-	0	-	15µM
O=C(N/N=C/c1ccc(Cl)c([N+](=O)[O-])c1)c1ccc2nc[nH]c2c1	0	0	0	0	0	0
Cc1occc1C(=O)N/N=C/c1ccc(Cl)c([N+](=O)[O-])c1	0	?	0	-63.0	0	3.98µM
COc1ccc(NC(=O)COc2ccc(N(C)S(=O)(=O)c3ccc(Cl)cc3)cc2)cc1	-	11.2µM	-	0	-	-
CCCCN(CC)CCNC(=O)CCC(=O)Nc1ccc2nc(N3CCN(C)CC3)cc(C)c2c1	-	0	0	0	?	-
CC(C)c1c(C(=O)N2CCCCC2c2cccnc2)cnn1-c1nccc(-c2cccs2)n1 (stereo not given)	-	-	0	-	?	-
CCN(CC(=O)Nc1c(F)cccc1F)C(=O)c1cc(-c2cccs2)nn1-c1ccccc1	0	14.1µM	0	0	0	0
CCCNC(=O)CN1C(=O)c2cccnc2Sc2ccccc21	0	-	0	0	0	-
N/C(CCS(=O)(=O)c1ccc(Cl)cc1)=N\OC(=O)c1ccccc1C(F)(F)F	22µM	?	0[7.34 µM]	0	0[7.34 µM]	?
CCn1c(=O)c2cc(C(=O)Nc3cc(C)c(Cl)cc3OC)sc2c2ccccc21	0	-	0	-106	0	0
Cc1ccc(-c2nc(N)n(S(C)(=O)=O)n2)cc1	?	0	0	0	-	0
CCOC(=O)c1c(C)n(C)c2ccc(O)c(CN3CCC(C)CC3)c12	?	?	0	-	0	11µM
O=C(N[C@@H]1C/C=C\C[C@H](CC(=O)N(CCO)Cc2ccccc2)C(=O)N[C@@H](Cc2ccccc2)COC1=O)OCC1c2ccccc2-c2ccccc21	-	0	?	-68.8	?	-
CC(c1ccccc1C(O)c1ccccc1)N(C)C (stereo not given)	0	0	0	0	0	0
COc1ccc(-c2[nH]c3ccccc3c2SCCNC(=O)c2cc(OC)c(OC)c(OC)c2)cc1	?	-	0	0	0	?
C[C@]12c3[nH]c4cc(-c5ccco5)ccc4c3CCN1C(=O)[C@@H](CC(=O)NCc1cccc(C(F)(F)F)c1)C[C@@H]2C(=O)N1CCCCC1	-	?	?	0	11µM	-
COCCn1c(CN(C)Cc2ccccc2)nc2c1c(=O)n(C)c(=O)n2C	-	?	0	0	0	-
CCC(Sc1nc(-c2ccccc2F)nc2c1Cc1c(CO)cnc(C)c1O2)C(=O)Nc1cc(C)ccc1C (stereo not given)	0	-	0	0	0	-
Nc1nc(-c2ccc3c(c2)CCO3)cs1	?	0	0	0	0	0
CCOc1ccc2oc(C(=O)NNC(=O)c3ccccc3O)c(C)c2c1	0	0	0	-72.2	?	0
COc1ccc(-c2c(-c3cc(OC)cc(OC)c3)n(C)c3ccc(-c4ccc(S(N)(=O)=O)cc4)cc23)cc1	-	10µM	0	0	0	-
CC1=C(C(=O)N2CCOCC2)C(c2ccc(Br)cc2)NC(=S)N1c1ccccc1 (stereo not given)	0	0	0	0	0	0
COc1cc(N/N=C/c2ccccc2O)ncn1	?	?	?	-103	14µM	?
O=C(Nc1cccc(S(=O)(=O)Nc2ccc(Cl)cc2)c1)c1ccc(Cl)nc1	?	1.6µM	-	-95	-	?
CCOC(=O)N1CCc2c(sc3c2c(=O)n(Cc2ccccc2)c(=O)n3CC(=O)Nc2ccc(C)c(C)c2)C1	0	-	0	?	0	0
Cc1nnc(Nc2ccccn2)c2ccccc12	0	0	0	-60	0	0
COc1cc(CSc2ncc(CO)n2Cc2ccc(C)cc2)cc(OC)c1	0	-	0	0	0	-
CCn1c(CSc2nnc(-c3ccc4c(c3)OCO4)o2)nc2cc(S(=O)(=O)N(C)C)ccc21	0	?	-	-82	-	0
